NOD2 RIPK2 PPI = inhibitors of human NOD2-RIPK2 interaction | O43353 | inhibition, % at 4.98 µM | CHO BLA complementation NOD2-RIPK2, CCF4 ratio | 0.38% of 360,000 active; in the data active means inhibition above about 21%;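 further: 0% = vehicle only and 100% = reference blocker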
Target sequence (O43353 whole entry, looked up): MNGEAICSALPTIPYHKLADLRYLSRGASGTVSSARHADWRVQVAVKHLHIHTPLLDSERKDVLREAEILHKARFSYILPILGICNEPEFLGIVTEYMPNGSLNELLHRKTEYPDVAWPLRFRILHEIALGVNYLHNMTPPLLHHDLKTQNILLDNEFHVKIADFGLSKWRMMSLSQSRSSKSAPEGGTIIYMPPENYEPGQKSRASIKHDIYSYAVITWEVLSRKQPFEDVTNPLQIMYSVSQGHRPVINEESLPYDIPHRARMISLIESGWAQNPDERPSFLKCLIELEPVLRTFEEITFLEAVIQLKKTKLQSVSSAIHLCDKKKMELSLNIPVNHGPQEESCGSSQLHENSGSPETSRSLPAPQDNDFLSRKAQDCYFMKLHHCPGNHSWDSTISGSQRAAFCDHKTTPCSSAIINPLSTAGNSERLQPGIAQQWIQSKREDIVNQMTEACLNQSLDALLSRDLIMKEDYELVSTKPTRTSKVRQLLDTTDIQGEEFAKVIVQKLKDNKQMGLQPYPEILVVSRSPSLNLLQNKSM
Myeloid diff MLP = myeloid differentiation induction; ER-HoxA9 myeloid progenitors, lysozyme-GFP differentiation, flow cytometry; calls only at 10 µM; 1% of 360,000 active;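 active means normalized GFP-positive differentiation at or above the plate's own cutoff, the solvent-only control mean plus 3 SD; inconclusive means no clear call, values can overlap the other calls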;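 further: cells exposed to compound for four days before flow analysis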
TLR4 MyD88 comp = inhibitors of human TLR4-MyD88 binding; inhibition, % at 8.4 µM; 0.18% of 200,000 active; O00206+Q99836; AID 861; HeLa CL3-4 TLR4/MyD88 BLA complementation, FRET ratio; in the data active means inhibition above about 25%;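 further: 0% = vehicle and 100% = reference inhibitor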
TLR9-MyD88 block = TLR9-MyD88 interaction inhibition | inhibition, % at 4.98 µM | 0.21% of 340,000 active | AID 504734 | CHO BLA complementation TLR9-MyD88, CCF4 FRET ratio | Q9NR96+Q99836;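 active means inhibition above the mean over all tested compounds plus 3 SD, cut at about 21% in these data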;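 further: 0% = DMSO only wells and 100% = clavulanate BLA inhibitor control wells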
NOD2 RIPK2 conf = NOD2-RIPK2 interaction inhibition confirmed; shares compounds with NOD2 RIPK2 PPI; CHO cells, NOD2-RIPK2 BLA complementation, CCF4 FRET; inhibition, % at 4.98 µM; 70% of 1,200 active; AID 624370;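 active means mean inhibition across replicates above a set limit taken from the earlier primary screen, cut at about 21% in these data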;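 further: 0% = DMSO-only wells and the high end = clavulanate BLA-blocked wells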
BLA counter = hits BLA reporter in NOD2-RIPK2 inhibitor counterscreen; inhibition, % at 4.98 µM; shares compounds with NOD2 RIPK2 PPI; CHO BLA reporter, CCF4 FRET ratio; 57% of 1,200 active;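 active means mean inhibition above the low-control mean inhibition plus three low-control SD, cut at about 11% in these data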;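 further: 0% = DMSO only wells and 100% = clavulanate high control wells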
Numbers without * were called inactive; i = inactive; ? = inconclusive; . = no result given; + = active, no number. A selection: hits, their analogues and other compounds. The true share with any hit is near 1.5%.

SMILES | NOD2 RIPK2 PPI | Myeloid diff MLP | TLR4 MyD88 comp | TLR9-MyD88 block | NOD2 RIPK2 conf | BLA counter
CC(=O)N1CCN(C(=O)CN2C(=O)NC(C)(c3ccc4ccccc4c3)C2=O)CC1 (stereo not given) | -4.2 | i | . | -1.1 | . | .
CCCCCCC[C@@H](C/C=C/CCC(=O)N(C)C/C(=C/Cl)C/C(=C\C(=O)N1CC(OC)=CC1=O)OC)OC | -5.6 | i | . | 4.5 | . | .
O=C(Nc1ccc(Cl)cc1)Nc1ccc2c(c1)N1CCN=C1S2 | 21.6* | + | 2.5 | 8.7 | 36.1* | 19.2*
O=C(Cn1ncc(Cl)c(Cl)c1=O)Nc1ccc2c(c1)OCO2 | 21.3* | ? | . | 9.5 | 24.8* | 5.0
COc1ccc(N2C(=O)C(CC(=O)Nc3ccc(Cl)cc3)N(NC(=O)c3cccc(F)c3)C2=S)cc1 (stereo not given) | 8.3 | i | . | -4.2 | . | .
Cc1ccc(NC(=O)C(OC(=O)c2ccc(O)cc2)c2ccccc2)cc1Cl (stereo not given) | 34.9* | i | -15.3 | -6.0 | -9.9 | -3.1
Cc1c(-n2cc(C(=O)c3cc(Br)ccc3O)cc(C#N)c2=O)c(=O)n(-c2ccccc2)n1C | -1.2 | i | -2.5 | -5.0 | . | .
CN(C)Cc1c(O)ccc2cc(-c3nc4ccccc4n3C)c(=O)oc12 | 31.4* | i | . | 20.6 | 32.6* | 57.7*
Cc1cc2nc(-c3nnnn3Cc3ccccc3)c(=O)[nH]c2cc1C | 23.3* | i | . | . | 12.6 | 14.7*
O=C1C(=C(I)I)c2ccccc2-c2ccccc21 | 68.0* | ? | . | 13.8 | 84.4* | 7.4
CC(C)(C)NC(=O)C(c1ccc(-c2ccccc2)cc1)n1c(=O)c(-c2cc3ccccc3[nH]2)nc2ccccc21 (stereo not given) | 40.1* | i | . | . | 34.2* | 63.1*
Fc1ccc(-[n+]2nc(Nc3ccccc3)sc2-c2c(Cl)cccc2Cl)cc1 | 52.7* | i | . | 18.1 | 42.1* | 15.8*
O=C1Nc2cc(C(=O)NCCN3CCCCCC3)ccc2S/C1=C/c1ccccc1F | 21.8* | i | . | 5.5 | 48.9* | 51.2*
O=C(NCCCN1CCCC1)C1CCC(=O)N1C1CCCCC1 (stereo not given) | -11.5 | i | -12.5 | 5.0 | . | .
Cc1ccc(NC(=O)C2=C(c3ccccc3)S(=O)(=O)CCS2(=O)=O)cc1 | 55.5* | ? | 13.5 | 8.8 | 77.7* | 9.6
O=C1C=CC(O)(c2cc(=O)c3c(O)cc(O)cc3o2)C=C1 | 30.3* | ? | -12.9 | -2.2 | 20.9 | 18.0*
CSc1nc2ccccc2cc1/C=C(\C#N)c1ccccc1 | -6.2 | . | -3.7 | 1.4 | . | .
CC(=O)OC[C@]12CC[C@H]3[C@@](C)(CC[C@H]4C(C)(C)CCC[C@]34C)[C@@H]1CC(C1=CC(=O)OC1O)O2 (stereo not given in full) | 45.7* | i | . | . | 49.1* | 21.4*
CCCN1C[C@@H](C)[C@@H](OC)CN(C)C(=O)c2ccc(NC(=O)c3cccc(F)c3)cc2OC[C@H]1C | 0.2 | i | . | . | . | .
CCOC(=O)C[C@@H](C#N)NC(=O)[C@@H]1CCCN1C(=O)[C@@H](NC(=O)c1ccc(N)c(Cl)c1)C(C)(C)C | 1.5 | i | . | . | . | .
OCCN1CCN(c2ncnc3c2ncn3[C@H]2CN(Cc3cccc(C(F)(F)F)c3)C[C@@H](CO)O2)CC1 | 3.1 | i | . | . | . | .
CC(C)=CCC[C@H](C)C[C@@H]1CC2=C(C(=O)OC(C)(C)O2)[C@@H](c2ccc(F)cc2)O1 | -4.9 | i | . | . | . | .
COC(=O)c1cc2c(cc1NC(=O)CSCCc1ccccn1)OCO2 | 24.5* | + | -5.7 | -2.8 | 3.7 | -1.1
Cc1cccc(CS(=O)(=O)c2ncc(Cl)c(C(=O)Nc3c(C)cccc3C)n2)c1 | 67.3* | i | . | 8.0 | 47.4* | -4.0
CC(C)(C)c1ccc(S(=O)(=O)Nc2ccc(C(O)(C(F)(F)F)C(F)(F)F)cc2)cc1 | 8.9 | i | . | . | . | .
SMILES | NOD2 RIPK2 PPI | Myeloid diff MLP | TLR4 MyD88 comp | TLR9-MyD88 block | NOD2 RIPK2 conf | BLA counter
Cc1ccc(S(=O)(=O)SC/C=C/CSS(=O)(=O)c2ccc(C)cc2)cc1 | 7.5 | i | . | 19.5 | . | .
COC(=O)[C@]12CCCCC=C1N(CCc1ccc(OC)c(OC)c1)C(=O)[C@H](CC(=O)NCC1CCCCC1)C2 | 8.8 | i | . | . | . | .
Cc1cccc(C)c1NC(=O)c1nc(S(=O)(=O)Cc2ccccc2)ncc1Cl | 54.8* | i | . | 8.4 | 47.9* | 5.1
COc1ccc(S(=O)(=O)Nc2ccc3c(c2)C(=O)N([C@H](C)CO)C[C@H](C)[C@@H](CN(C)C(=O)Nc2ccc(C(F)(F)F)cc2)OCCCC[C@H](C)O3)cc1 | 2.1 | i | . | -4.0 | . | .
CN(C)CCC(=O)N1C/C(=C/c2ccccc2)C(=O)/C(=C\c2ccccc2)C1 | 61.2* | ? | . | 3.4 | 54.9* | -1.0
O=C1CCC/C(=N/NC(=O)c2cc(NS(=O)(=O)c3cccs3)cc(NS(=O)(=O)c3cccs3)c2)C1 | -6.0 | i | . | -4.2 | . | .
CC(Sc1ccc(S(=O)(=O)N2CCOCC2)cc1[N+](=O)[O-])C(=O)O (stereo not given) | 36.6* | i | -0.6 | -12.0 | -1.7 | -5.0
CCCCn1c(=O)[nH]c(=O)c2c1nc(CN1C(=O)c3ccccc3S1(=O)=O)n2CCC | -9.5 | i | 0.8 | -6.9 | . | .
CC(=O)Oc1ccc(C#C/C=C2\c3ccccc3C(=O)N2c2ccccc2)cc1 | 3.8 | i | . | 3.6 | . | .
O=C(Nc1ccc(S(=O)(=O)N2CCCCCC2)cc1)c1[nH]ncc1[N+](=O)[O-] | 29.1* | i | . | 26.2* | 14.2 | 9.9
O=[N+]([O-])c1ccc(N/N=C/c2ccccc2O)cc1 | 26.8* | i | . | 7.6 | 37.7* | 34.7*
COC(=O)[C@@]12C[C@@H](CC(=O)NCc3cccc(C(F)(F)F)c3)C(=O)N(CCc3ccc(OC)c(OC)c3)C1=CCC(C)(C)C2 | 2.6 | i | . | . | . | .
COc1ccc(OC)c2sc(N(CCCN(C)C)C(=O)CCS(=O)(=O)c3ccccc3)nc12 | 40.9* | ? | . | 15.6 | 53.7* | 5.4
